Compounds with a hit are over-represented: about 6.8% of the library has one in this group of screens.
T cruzi growth – inhibitors of T. cruzi proliferation; AID 624255; hit rate 5.9% among 77,000; T. cruzi beta-gal in NIH3T3, GalScreen luminescence, 90 h; inhibition, % at 8.34 µM;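 active = mean inhibition above about 93%, with at least 55% of replicates each passing it, limit read from the data, passing the limit was not always enough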
Pf Dd2 growth – inhibitors of Plasmodium falciparum Dd2 growth. P. falciparum Dd2 growth, SYBR Green, 72 h; stronger effect = lower value. activity change, % at 10 µM. hit rate 2.3% among 94,000; in the data active = activity change below about -80%
C diff growth – inhibitors of Clostridium difficile growth | AID 1259249 | growth activity, negative = inhibition, % at 16 µg/mL (by protocol) | Clostridium difficile clinical isolate growth, OD600, 24 h; stronger effect = lower value | hit rate 0.25% among 86,000;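 active = mean growth activity at or below -80% and every replicate also at or below -80%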
Numbers stand for hits; ! = not confirmed by another sample.

For COc1ccc(C#Cc2ccc3c(c2)[C@H]2[C@H](CCN2C(=O)c2ccccn2)[C@@H](CO)N3)cc1 the results were Pf Dd2 growth -91.4 and C diff growth inactive.
For Cc1ccc(S(=O)(=O)Nc2cccc3c2O[C@@H](CN(C)Cc2ccc(C(=O)Nc4ccccc4N)cc2)[C@@H](C)CN([C@H](C)CO)C3=O)cc1 the results were Pf Dd2 growth -82.7 and C diff growth inactive.
Screening C[C@H]1CN([C@@H](C)CO)C(=O)c2cccc(NC(=O)Nc3cccc4ccccc34)c2O[C@H]1CN(C)C(=O)Nc1ccc(C(F)(F)F)cc1 returned Pf Dd2 growth inactive and C diff growth inactive.
Screening COc1ccc(S(=O)(=O)N(C)C[C@H]2Oc3ccc(N(C)C)cc3CC(=O)N([C@@H](C)CO)C[C@@H]2C)cc1 returned T cruzi growth inactive, Pf Dd2 growth inactive and C diff growth inactive.
`CO[C@@H]1CN(C)C(=O)c2ccc(NC(=O)NC(C)C)cc2OC[C@@H](C)N(Cc2ccccc2)C[C@H]1C` gave Pf Dd2 growth -85 and C diff growth inactive.
`COc1cccc(-c2ccc([C@H]3[C@@H](CO)N4C(=O)CN(C(=O)c5ccncc5)C[C@@H]34)cc2)c1` gave Pf Dd2 growth inactive and C diff growth inactive.
For COc1ccc(S(=O)(=O)N(C)C[C@H]2OCCCC[C@@H](C)Oc3ccc(NC(=O)Nc4cccc5ccccc45)cc3C(=O)N([C@H](C)CO)C[C@H]2C)cc1 the results were T cruzi growth inactive, Pf Dd2 growth -82.2 and C diff growth inactive.
For C[C@@H]1CN([C@H](C)CO)C(=O)c2ccccc2-c2ccccc2CO[C@@H]1CN(C)S(=O)(=O)c1ccc(F)cc1 the results were T cruzi growth inactive and Pf Dd2 growth inactive.
CC(C)NC(=O)N[C@@H]1C=C[C@@H](CC(=O)O)O[C@H]1CO was read as T cruzi growth inactive, Pf Dd2 growth inactive and C diff growth inactive.
C[C@H]1CN([C@@H](C)CO)C(=O)c2cc(Br)cnc2O[C@H]1CN(C)C(=O)c1ccccc1 was read as Pf Dd2 growth inactive and C diff growth inactive.
C[C@H](O)C#Cc1cnc2c(c1)C(=O)N([C@@H](C)CO)C[C@H](C)[C@H](CN(C)Cc1cccc(F)c1)O2 was read as T cruzi growth inactive, Pf Dd2 growth inactive and C diff growth inactive.
For C[C@@H]1CN([C@@H](C)CO)C(=O)c2cccc(NC(=O)Nc3ccc(F)cc3)c2O[C@H]1CN(C)Cc1ccccc1 the results were T cruzi growth inactive, Pf Dd2 growth inactive and C diff growth inactive.
Screening C[C@@H]1CCCCO[C@@H](CN(C)S(=O)(=O)c2ccccc2)[C@H](C)CN([C@H](C)CO)C(=O)c2cc(NC(=O)c3ccccc3)ccc2O1 returned T cruzi growth inactive and Pf Dd2 growth inactive.
For CC(C)COC(=O)N(C)C[C@H]1OCc2cnnn2CCCC(=O)N([C@@H](C)CO)C[C@H]1C the results were T cruzi growth inactive, Pf Dd2 growth inactive and C diff growth inactive.
`C[C@H]1CN([C@@H](C)CO)S(=O)(=O)c2ccc(Br)cc2O[C@H]1CN(C)Cc1cccnc1` gave Pf Dd2 growth inactive and C diff growth inactive.
CCNC(=O)C[C@H]1CC[C@H]2[C@@H](COC[C@@H](O)CN2C(=O)Nc2ccc(C(F)(F)F)cc2)O1 was read as T cruzi growth inactive, Pf Dd2 growth inactive and C diff growth -101.6!.
For O=C(Nc1ccc(F)cc1)N1C[C@@H]2N[C@H](C1)C2c1ccc(/C=C/c2ccccc2)cc1 (stereo partly drawn) the results were Pf Dd2 growth inactive and C diff growth -100.
Screening COc1ccc2c3c(n(C)c2c1)[C@H](CO)N(Cc1ccccc1)CC31CCN(C(=O)C2CC2)CC1 returned Pf Dd2 growth -83.1 and C diff growth inactive.
Screening C[C@@H]1CN([C@H](C)CO)C(=O)c2cccc(NC(=O)Nc3ccccc3)c2O[C@@H]1CN(C)Cc1ccc(C(=O)O)cc1 returned Pf Dd2 growth inactive and C diff growth inactive.
Screening C[C@@H]1CCCCO[C@@H](CN(C)Cc2ccc(C(=O)Nc3ccccc3N)cc2)[C@@H](C)CN([C@H](C)CO)C(=O)c2cc(NC(=O)c3ccccc3)ccc2O1 returned Pf Dd2 growth -84 and C diff growth inactive.
For Cc1noc(C)c1NC(=O)N(C)C[C@H]1Oc2ccc(NC(=O)Nc3ccc(F)cc3)cc2CC(=O)N([C@@H](C)CO)C[C@H]1C the results were T cruzi growth inactive, Pf Dd2 growth inactive and C diff growth inactive.
Screening C[C@@H]1CCCCO[C@H](CN(C)C(=O)Nc2cccc3ccccc23)[C@@H](C)CN([C@H](C)CO)C(=O)c2cc(NC(=O)Nc3ccc(C(F)(F)F)cc3)ccc2O1 returned T cruzi growth inactive, Pf Dd2 growth inactive and C diff growth inactive.
C[C@@H]1CCCCO[C@@H](CN(C)Cc2ccc(C(=O)O)cc2)[C@@H](C)CN([C@H](C)CO)C(=O)c2cc(NC(=O)CCCN(C)C)ccc2O1 was read as T cruzi growth inactive, Pf Dd2 growth inactive and C diff growth inactive.
`COc1ccccc1S(=O)(=O)N(C)C[C@@H]1OCc2ccccc2-c2c(n(C)c3ccccc23)C(=O)N([C@@H](C)CO)C[C@@H]1C` gave T cruzi growth inactive, Pf Dd2 growth -92.6 and C diff growth inactive.
Screening C[C@@H]1CCCCO[C@H](CN(C)C(=O)Nc2cccc3ccccc23)[C@H](C)CN([C@@H](C)CO)C(=O)c2cc(NC(=O)C3CCCCC3)ccc2O1 returned T cruzi growth inactive, Pf Dd2 growth inactive and C diff growth inactive.
